In PubChem BioAssay (NCATS) one finds Potency data, which are given here for eight compounds.

Results filed as inconclusive are left out. Activity calls are given as the source filed them. The call rests on the fitted dose curve; in most records, active means well fitted inhibition curve with a large enough effect; inconclusive means small, poorly fitted or top-dose-only effect; inactive means flat fitted curve, though single readings scatter.

Test [1] concerns the target Luciferin 4-monooxygenase (Photinus pyralis) (UniProt P08659). In words: Biochemical firefly luciferase enzyme assay for NPC (AID 624030).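 Further: purified P. pyralis luciferase at 10 nM with luciferin and ATP substrate; nearly all actives have a fitted effect of over 70% in size.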 An outline of the steps:
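Purified P. pyralis luciferase at 10 nM in 50 mM Tris Acetate (final), luminescence read within 5 minutes of enzyme addition to compounds. Activity normalised to PTC124 versus DMSO; concentration-response curves classed by r2, magnitude and activity.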

The subject of another test is CP266. In words: qHTS profiling for inhibitors of Plasmodium falciparum proliferation (AID 504749). Further: nearly all actives have a fitted effect of over 60% in size. Further: potency means the concentration at half of the fitted maximal effect. Particulars: P. falciparum in erythrocytes, SYBR Green DNA, 72 h; series mostly up to 28.7 µM. Put shortly:
(§1)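 P. falciparum-infected erythrocytes (0.3% parasitemia, 2.5% hematocrit) incubated with compound 72 h at 37 C, 5% CO2. Parasite DNA detected by SYBR Green after lysis, overnight at room temperature; normalised to 0.29 uM artemisinin and DMSO.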
(In general: qHTS replaces the single test concentration by a dilution series.)

The subject of a further test is CP268. Described as above. The settings on record: P. falciparum in erythrocytes, SYBR Green DNA, 72 h; series mostly up to 28.7 µM. Put shortly: as §1
A further test concerns CP269. The description is as above. The settings on record: P. falciparum in erythrocytes, SYBR Green DNA, 72 h; series mostly up to 28.7 µM. Put shortly: as §1
Another test deals with CP297. The test is described as above. Particulars: P. falciparum in erythrocytes, SYBR Green DNA, 72 h; series mostly up to 28.7 µM. An outline of the steps:
as §1

Another test relates to CP305. The description is as above. The settings on record: P. falciparum in erythrocytes, SYBR Green DNA, 72 h; series mostly up to 28.7 µM. An outline of the steps:
as §1

Another test relates to CP325. The test is described as above. The settings on record: P. falciparum in erythrocytes, SYBR Green DNA, 72 h; series mostly up to 28.7 µM. Put shortly:
as §1

In the next test the test system is CP329. The description is as above. The settings on record: P. falciparum in erythrocytes, SYBR Green DNA, 72 h; series mostly up to 28.7 µM. An outline of the steps:
as §1

The next test deals with CP335. The test is described as above. Particulars: P. falciparum in erythrocytes, SYBR Green DNA, 72 h; series mostly up to 28.7 µM. Put shortly: as §1
The next test deals with DIV14. The description is as above. Particulars: P. falciparum in erythrocytes, SYBR Green DNA, 72 h; series mostly up to 28.7 µM. Put shortly: as §1
Another test concerns ECU. The test is described as above. The settings on record: P. falciparum in erythrocytes, SYBR Green DNA, 72 h; series mostly up to 28.7 µM. Put shortly: as §1
The subject of the next test is GB4. The description is as above. The settings on record: P. falciparum in erythrocytes, SYBR Green DNA, 72 h; series mostly up to 28.7 µM. Put shortly: as §1
The test system of a further test is JCK. The description is as above. Particulars: P. falciparum in erythrocytes, SYBR Green DNA, 72 h; series mostly up to 28.7 µM. Put shortly:
as §1

A further test deals with P93_24. The description is as above. The settings on record: P. falciparum in erythrocytes, SYBR Green DNA, 72 h; series mostly up to 28.7 µM. Put shortly:
as §1

The next test deals with PAD. The description is as above. Particulars: P. falciparum in erythrocytes, SYBR Green DNA, 72 h; series mostly up to 28.7 µM. Put shortly:
as §1

The next test deals with PC15. Described as above. Particulars: P. falciparum in erythrocytes, SYBR Green DNA, 72 h; series mostly up to 28.7 µM. An outline of the steps: as §1
Another test deals with PC49. The description is as above. Particulars: P. falciparum in erythrocytes, SYBR Green DNA, 72 h; series mostly up to 28.7 µM. An outline of the steps: as §1
A further test deals with TAB109. Described as above. The settings on record: P. falciparum in erythrocytes, SYBR Green DNA, 72 h; series mostly up to 28.7 µM. An outline of the steps:
as §1

Another test relates to TAB113. Described as above. Particulars: P. falciparum in erythrocytes, SYBR Green DNA, 72 h; series mostly up to 28.7 µM. An outline of the steps: as §1
The test system of a further test is PC26. The description is as above. The settings on record: P. falciparum in erythrocytes, SYBR Green DNA, 72 h; series mostly up to 28.7 µM. An outline of the steps: as §1

Chain of Luciferin 4-monooxygenase (Photinus pyralis) (P08659 whole entry, looked up): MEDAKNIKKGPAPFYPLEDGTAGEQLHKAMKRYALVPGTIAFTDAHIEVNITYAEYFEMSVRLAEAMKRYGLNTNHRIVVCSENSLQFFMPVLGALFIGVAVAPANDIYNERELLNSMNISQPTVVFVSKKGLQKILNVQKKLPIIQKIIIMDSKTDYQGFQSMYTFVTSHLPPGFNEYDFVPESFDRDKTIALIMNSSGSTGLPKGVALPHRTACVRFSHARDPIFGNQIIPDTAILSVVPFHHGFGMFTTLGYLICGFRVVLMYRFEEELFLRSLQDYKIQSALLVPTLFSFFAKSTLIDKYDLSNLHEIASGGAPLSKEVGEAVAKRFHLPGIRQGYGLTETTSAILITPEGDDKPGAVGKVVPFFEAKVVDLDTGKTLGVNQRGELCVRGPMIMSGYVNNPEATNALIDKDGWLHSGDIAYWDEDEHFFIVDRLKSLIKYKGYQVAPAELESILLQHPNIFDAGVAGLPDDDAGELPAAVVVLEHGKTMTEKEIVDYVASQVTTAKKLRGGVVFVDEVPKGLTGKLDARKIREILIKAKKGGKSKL

`NC(=O)NC(CCC(=O)O)C(=O)O` (stereo unspecified): the Potency entry (in [1]; with CP266; in the test on CP268; with CP269; with CP297; in the test on CP305) was “inactive” throughout. The Potency entry with CP325, in the test with CP329, in the test on CP335, with DIV14, in the test with ECU and with GB4 was “inactive” throughout. The Potency result in the test on JCK, in the test with P93_24, in the test with PAD, with PC15, with PC49 and with TAB109 was “inactive” each time. Besides, the Potency result in the test on TAB113 was “inactive”.
`Cc1onc(-c2c(F)cccc2Cl)c1C(=O)NC1C(=O)N2C1SC(C)(C)C2C(=O)O` (stereo unspecified): the Potency entry (in test [1]; in the test on CP266; in the test with CP268; in the test on CP297; in the test with CP305; in the test with CP325) was “inactive” throughout. The Potency result with CP329, with CP335, in the test on DIV14, in the test with ECU, with GB4 and in the test on JCK was “inactive” throughout. The Potency entry with P93_24, in the test with PAD, with PC15, in the test on PC26, with PC49 and in the test with TAB109 was “inactive” in each case. Moreover, the Potency result with TAB113 is “inactive”.
`OCC1O[C@H](Oc2ccc(O)cc2)C(O)C(O)C1O` (stereo partly specified): the Potency entry (in [1]; in the test with CP266; in the test on CP268; in the test with CP269; in the test on CP297; in the test with CP305) was “inactive” in each case. The Potency entry in the test on CP325, in the test with CP329, with CP335, in the test on DIV14, with GB4 and in the test on JCK was “inactive” in each case. Also, the Potency result in the test on PAD, in the test with PC15, with PC26, in the test on PC49, in the test with TAB109 and with TAB113 was “inactive” in each case.
For the compound `OCC1OC(O)C(O)C(O)C1O` (stereo unspecified), the Potency result (in [1]; with CP266; in the test with CP268; with CP305; in the test with CP329; in the test on CP335) was “inactive” each time. Besides, the Potency result in the test with ECU, in the test with JCK, with P93_24, with PAD, in the test with PC15 and in the test on PC49 was “inactive” each time. For the same compound, the Potency result in the test on TAB109 and with TAB113 was “inactive” each time.
For `C[S+](C)CC[C@H](N)C(=O)O`, the Potency result (in test [1]; in the test with CP266; in the test on CP268; in the test with CP269; in the test on CP297; in the test with CP305) was “inactive” throughout. Also, the Potency result in the test with CP325, in the test on CP329, with CP335, in the test with DIV14, in the test with ECU and in the test on GB4 was “inactive” throughout. The Potency result in the test with JCK, in the test with P93_24, in the test on PAD, in the test on PC15, with PC26 and in the test on PC49 was “inactive” throughout. In addition, the Potency entry in the test with TAB109 and with TAB113 was “inactive” throughout.
With `COc1cc2c(cc1O)CCN[C@@]21CS[C@H]2c3c(OC(C)=O)c(C)c4c(c3C(COC1=O)N1C2C2c3c(cc(C)c(OC)c3O)CC([C@@H]1O)N2C)OCO4` (stereo partly specified), the Potency result in test [1] was “inactive”. The Potency in the test with CP266 was 1.5 nM (active); in the test with CP268 it was 0.5 nM (active); in the test with CP269, 0.5 nM (active); with CP297, 0.5 nM (active); in the test with CP305, 0.5 nM (active); in the test with CP325, 0.5 nM (active). Further, the Potency in the test with CP329 was 0.5 nM (active); with CP335, 0.4 nM (active); in the test with DIV14, 0.4 nM (active); with ECU it was 0.8 nM (active); in the test with GB4 it was 0.2 nM (active); in the test with P93_24 it was 0.9 nM (active). The Potency in the test on PC15 was 1.1 nM (active); in the test with PC26, 1.3 nM (active); with PC49 it was 1.3 nM (active); in the test on TAB109, 0.9 nM (active); with TAB113, 0.9 nM (active).
As to `NC(=O)C1CC2(NC(=O)NC2=O)c2cc(F)ccc2O1` (stereo unspecified), the Potency result (in [1]; in the test on CP266; with CP268; in the test on CP269; with CP297; in the test on CP305) was “inactive” in each case. In addition, the Potency entry in the test with CP325, with CP329, in the test on CP335, in the test with ECU, in the test with GB4 and in the test with JCK was “inactive” in each case. For the same compound, the Potency entry with P93_24, in the test on PAD, with PC15, with PC26, in the test on PC49 and in the test on TAB109 was “inactive” throughout. The Potency entry in the test with TAB113 was “inactive”.
In the case of `CC[C@@]1(O)C[C@H](O[C@H]2C[C@@H](N(C)C)[C@@H](O[C@H]3C[C@@H](O)[C@@H](O[C@H]4CCC(=O)[C@@H](C)O4)[C@@H](C)O3)[C@@H](C)O2)c2c(cc3c(c2O)C(=O)c2c(O)cccc2C3=O)[C@H]1C(=O)OC`, the Potency entry in test [1] was “inactive”. In addition, the Potency is 1200 nM (active) in the test with CP266; 953 nM (active) in the test with CP268; 849 nM (active) with CP269; 953 nM (active) in the test with CP297; 601 nM (active) with CP305; 849 nM (active) with CP325. Also, the Potency with CP329 is 849 nM (active); in the test with CP335, 169 nM (active); in the test on DIV14, 379 nM (active); in the test on ECU, 355 nM (active); in the test with GB4, 601 nM (active); with JCK, 126 nM (active). The Potency in the test on P93_24 was 316 nM (active); in the test with PAD, 178 nM (active); in the test with PC15, 158 nM (active); in the test on PC26 it was 1200 nM (active); in the test on TAB109, 224 nM (active); with TAB113, 199 nM (active).
